For assay [1], the target named is chicken Estrogen Receptor (ERa), ESR1 (gene 396099) (UniProt P06212). Briefly: ATG_chERa_XSP2: Attagene TRANS-FACTORIAL Multi-Species (XSP2) HepG2 Assay for chicken Estrogen Receptor (ERa) (AID 2283817).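 Note: actives raise reporter signal above DMSO so AC50 reflects ER activation.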 In a few lines: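 HepG2 cells transiently transfected with multiplexed GAL4-UAS reporter units expressing chimeric chicken ERa-Gal4; 24 h compound exposure. Reporter mRNA measured by RT-PCR with 6-FAM labelling, HpaI digestion and capillary electrophoresis; gain-of-signal fitted versus DMSO.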

The test system of assay [2] is zebrafish Estrogen Receptor (ER2b), gene 317733. Briefly: ATG_zfER2b_XSP2: Attagene TRANS-FACTORIAL Multi-Species (XSP2) HepG2 Assay for zebrafish Estrogen Receptor (ER2b) (AID 2283823).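 Note: fitted upward as reporter gain over DMSO so potency reflects activation.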 The method in brief: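 Cells used were HepG2, transiently transfected with chimeric nuclear receptor-Gal4 reporter units. After 24 h of chemical treatment, reporter transcripts were amplified by RT-PCR, labelled and sized by capillary electrophoresis, with induction analysed relative to DMSO.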

For assay [3], the system named is frog Estrogen Receptor (ER2), gene 100174814. As to the kind of experiment: ATG_frER2_XSP2: Attagene TRANS-FACTORIAL Multi-Species (XSP2) HepG2 Assay for frog Estrogen Receptor (ER2) (AID 2283828). In a few lines: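 Human liver HepG2, transient MRTU transfection (TRANS format, exogenous NR–Gal4). 24 h cpd exposure. Total RNA → RT → PCR → FAM label → HpaI cut → CE. Positive direction vs DMSO.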

Assay [4] addresses mouse Peroxisome Proliferator-activated Receptor gamma (PPARg), Pparg (gene 19016) (UniProt P37238). As to the kind of experiment: ATG_mPPARg_XSP2: Attagene TRANS-FACTORIAL Multi-Species (XSP2) HepG2 Assay for mouse Peroxisome Proliferator-activated Receptor gamma (PPARg) (AID 2283830).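 Note: hits are gains in reporter mRNA above DMSO so AC50 marks activation.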 The method in brief: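 HepG2 cells transiently transfected with GAL4-UAS reporter units for chimeric NR-Gal4 proteins including mouse PPARg, exposed 24 h; medium contained 3 nM 6-alpha-fluorotestosterone and 1.5 nM norgestrel. Reporter mRNA quantified by RT-PCR, HpaI digestion and capillary electrophoresis, vs DMSO.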

For assay [5], the target named is zebrafish Thyroid Hormone Receptor alpha (TRa), thraa (gene 30670) (UniProt Q98867). Briefly: ATG_zfTRa_XSP2: Attagene TRANS-FACTORIAL Multi-Species (XSP1) HepG2 Assay for zebrafish Thyroid Hormone Receptor alpha (TRa) (AID 2283832).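 Note: actives raise zebrafish TRa-Gal4 reporter transcript above DMSO baseline.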 The method in brief:
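Transient transfection of human HepG2 with GAL4-UAS reporter units, then 24 h chemical treatment. RNA isolated, reverse-transcribed, PCR-amplified, FAM-labelled, HpaI-digested and run on capillary electrophoresis. Gain-of-signal relative to DMSO.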

For assay [6], the system named is zebrafish Peroxisome Proliferator-activated Receptor gamma (PPARg), gene 557037. As to the kind of experiment: ATG_zfPPARg_XSP2: Attagene TRANS-FACTORIAL Multi-Species (XSP2) HepG2 Assay for zebrafish Peroxisome Proliferator-activated Receptor gamma (PPARg) (AID 2283833).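 Note: actives increase reporter signal over DMSO so AC50 reflects activation.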 In a few lines:
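Multi-species TRANS format in HepG2, 24 h dosing; medium also contained 3 nM 6-alpha-fluorotestosterone and 1.5 nM norgestrel to stimulate androgen receptor. Zebrafish PPARg-GAL4 induced reporter mRNA was measured by RT-PCR/capillary electrophoresis.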

Assay [7] concerns turtle Thyroid Hormone Receptor, alpha (TRa), gene 101949057. Briefly: ATG_trTRa_XSP2: Attagene TRANS-FACTORIAL Multi-Species (XSP1) HepG2 Assay for turtle Thyroid Hormone Receptor, alpha (TRa) (AID 2283834).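 Note: hits raise reporter mRNA over the DMSO baseline so AC50 marks activators.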 The method in brief:
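Transfection of HepG2 with multiple reporter transcription units, then chemical dosing for 24 h. Total RNA was reverse-transcribed, reporter sequences PCR-amplified and FAM-labelled, then sized by capillary electrophoresis. DMSO served as baseline.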

Assay [8] is described as follows: ATG_M_61_XSP2: Attagene TRANS-FACTORIAL Multi-Species (XSP2) HepG2 Assay for M61 Transcription Factor (Internal Marker) (AID 2283835; active = hit-call score of the fitted dose curve at least 0.9, where 1 is the maximum; inactive = score below 0.9;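 note: reporter mRNA of an internal background marker read by RT-PCR and capillary electrophoresis; active means a rise in signal above the DMSO baseline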). The method in brief:
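HepG2 cells transiently transfected with multiple GAL4-UAS reporter units; 3 nM 6-alpha-fluorotestosterone and 1.5 nM norgestrel present to stimulate androgen receptor. After 24 h compound exposure, reporter mRNA measured by RT-PCR and capillary electrophoresis fluorescence, gain-of-signal versus DMSO baseline.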

In assay [9] the target is human Thyroid hormone Receptor alpha (TRa), THRA (gene 7067) (UniProt P10827). As to the kind of experiment: ATG_hTRa_XSP2: Attagene TRANS-FACTORIAL Multi-Species (XSP2) HepG2 Assay for human Thyroid hormone Receptor alpha (TRa) (AID 2283838). In a few lines: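 HepG2 cells were transiently transfected with GAL4-UAS reporter units for chimeric human TRa-Gal4 and dosed for 24 hours, with 3 nM 6-alpha-fluorotestosterone and 1.5 nM norgestrel present. Reporter mRNA was quantified by RT-PCR, FAM labelling and capillary electrophoresis, with gain of signal fitted versus DMSO.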

The target in assay [10] is frog Thyroid hormone Receptor alpha (TRa), thra-a (gene 397942) (UniProt P15204). Briefly: ATG_frTRa_XSP2: Attagene TRANS-FACTORIAL Multi-Species (XSP2) HepG2 Assay for frog Thyroid hormone Receptor alpha (TRa) (AID 2283839). The method in brief:
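Transfect HepG2 with multiple reporter units (GAL4-UAS), dose chemical, incubate 24 h. Isolate RNA, reverse-transcribe, PCR-amplify reporter, label with 6-FAM by primer extension, digest with HpaI, run capillary electrophoresis; induction scored against DMSO.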

For assay [11], the target named is human Thyroid hormone Receptor beta (TRb), THRB (gene 7068) (UniProt P10828). As to the kind of experiment: ATG_hTRb_XSP2: Attagene TRANS-FACTORIAL Multi-Species (XSP2) HepG2 Assay for human Thyroid hormone Receptor beta (TRb) (AID 2283840).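 Note: actives raise reporter mRNA so potency reflects agonist-like gain of signal.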 In a few lines:
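Transient transfection of human HepG2 with multi-species NR-Gal4/GAL4-UAS reporter constructs; 24 h compound treatment; RNA isolation, reverse transcription, PCR and HpaI digest; capillary electrophoresis of labeled fragments; activity fitted upward versus DMSO.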

Assay [12] has as its system Sodium/Iodide Symporter (NIS), SLC5A5 (gene 6528). As to the kind of experiment: CPHEA_Stoker_NIS_Inhibition_RAIU: CPHEA's Radioactive Iodide Uptake (RAIU) Assay for Sodium/Iodide Symporter (NIS) Inhibition, Stoker and Laws Labs (AID 2283841). The method in brief: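 hNIS-HEK293T-EPA cells incubated 2 h at room temperature with compound (0.001–100 uM, 0.5% DMSO) and 329 pM final 125I in HBSS/10 mM HEPES, pH 7.4. Intracellular 125I counted; normalised to DMSO maximal uptake, triplicate, three biological replicates.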

Assay [13] is described as follows: CPHEA_Stoker_NIS_Cytotoxicity: Cytotoxicity Assessment for CPHEA's Radioactive Iodide Uptake (RAIU) Assay for Sodium/Iodide Symporter (NIS) Inhibition, Stoker and Laws Labs (AID 2283897).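 For AC50: active means loss of ATP signal versus DMSO meaning cytotoxicity.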 The method in brief:
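hNIS-HEK293T-EPA cells, human NIS expressed in HEK293T, treated 2 h with chemicals (0.001–100 uM, 0.5% final DMSO). ATP content read by CellTiter-Glo luminescence; loss of signal analysed relative to DMSO.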

The target of assay [14] is Estrogen receptor (Homo sapiens) (UniProt P03372). Briefly: ATG_hERa_XSP2: Attagene TRANS-FACTORIAL Multi-Species (XSP2) HepG2 Assay for human Estrogen Receptor (ERa) (AID 2283827). In a few lines: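 HepG2 cells transiently transfected with multiplexed GAL4-UAS reporters driven by chimeric receptor-Gal4 proteins, dosed 24 h with 3 nM 6-alpha-fluorotestosterone and 1.5 nM norgestrel present. Reporter mRNA by RT-PCR and capillary electrophoresis; gain-of-signal fit versus DMSO.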

Assay [15] deals with Nuclear receptor subfamily 1 group I member 2 (Mus musculus) (UniProt O54915). Briefly: ATG_mPXR_XSP2: Attagene TRANS-FACTORIAL Multi-Species (XSP1) HepG2 Assay for mouse Pregnane X Receptor (PXR) (AID 2283831). In a few lines: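 Reporter transcripts were quantified by RT-PCR, FAM primer extension, HpaI digestion and capillary electrophoresis after 24 h of chemical exposure in transiently transfected HepG2 cells carrying chimeric receptor-GAL4 constructs; DMSO served as baseline.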

A short description of assay [16]: ATG_XTT_Cytotoxicity_XSP2: Cytotoxicity Assessment in the Attagene TRANS-FACTORIAL Multi-Species (XSP2) HepG2 Assay (AID 2283837). The method in brief: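 HepG2 cells, transiently transfected with multiple reporter constructs, exposed to chemical for 24 h. Cell number assessed with XTT fluorescence read-out; loss of signal fitted relative to DMSO.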
Assay [17] can be described thus: CEETOX_H295R_11DCORT_noMTC: CeeTox H295R High-throughput Steroidogenesis Assay for 11-Deoxycortisol (11DCORT), maximum tolerated concentration (MTC) filtered results only (AID 2283911; active = hit-call score of the fitted dose curve at least 0.9, where 1 is the maximum; inactive = score below 0.9). To be noted: actives raise or lower the signal. The method in brief:
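Steroidogenesis was stimulated in H295R cells with 10 uM forskolin for 48 h before a 48 h chemical exposure. Secreted 11-deoxycortisol was measured by tandem mass spectrometry and fitted bidirectionally against DMSO controls.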

Values joined by “and” are separate entries in the source; they are usually repeats but may differ in a detail not shown here. Equal entries are not always repeated. Records with an inconclusive call do not appear. More than one record can exist for a structure, and the calls need not agree. Active and inactive are the calls of the source. Rule for the calls, unless noted: active = hit-call score of the fitted dose curve at least 0.9, where 1 is the maximum; inconclusive = response in the unintended direction; inactive = score below 0.9.

These results are taken from PubChem BioAssay (EPA / NIEHS).

Chain of mouse Peroxisome Proliferator-activated Receptor gamma (PPARg), Pparg (gene 19016) (P37238 whole entry, looked up, the tested form may be a part): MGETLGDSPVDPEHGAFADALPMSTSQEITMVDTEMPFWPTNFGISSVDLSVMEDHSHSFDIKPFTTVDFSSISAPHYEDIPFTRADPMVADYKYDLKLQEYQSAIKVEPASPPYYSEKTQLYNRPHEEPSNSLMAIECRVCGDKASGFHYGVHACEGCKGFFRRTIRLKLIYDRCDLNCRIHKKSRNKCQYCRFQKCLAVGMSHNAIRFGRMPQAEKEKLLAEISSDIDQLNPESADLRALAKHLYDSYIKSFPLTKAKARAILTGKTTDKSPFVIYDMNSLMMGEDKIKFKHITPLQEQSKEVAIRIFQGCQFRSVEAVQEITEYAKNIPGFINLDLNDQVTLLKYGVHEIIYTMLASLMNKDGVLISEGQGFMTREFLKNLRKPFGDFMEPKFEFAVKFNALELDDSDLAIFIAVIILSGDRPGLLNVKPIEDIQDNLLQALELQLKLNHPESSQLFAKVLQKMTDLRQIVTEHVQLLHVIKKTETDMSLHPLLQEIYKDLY
Chain of chicken Estrogen Receptor (ERa), ESR1 (gene 396099) (P06212 whole entry, looked up, the tested form may be a part): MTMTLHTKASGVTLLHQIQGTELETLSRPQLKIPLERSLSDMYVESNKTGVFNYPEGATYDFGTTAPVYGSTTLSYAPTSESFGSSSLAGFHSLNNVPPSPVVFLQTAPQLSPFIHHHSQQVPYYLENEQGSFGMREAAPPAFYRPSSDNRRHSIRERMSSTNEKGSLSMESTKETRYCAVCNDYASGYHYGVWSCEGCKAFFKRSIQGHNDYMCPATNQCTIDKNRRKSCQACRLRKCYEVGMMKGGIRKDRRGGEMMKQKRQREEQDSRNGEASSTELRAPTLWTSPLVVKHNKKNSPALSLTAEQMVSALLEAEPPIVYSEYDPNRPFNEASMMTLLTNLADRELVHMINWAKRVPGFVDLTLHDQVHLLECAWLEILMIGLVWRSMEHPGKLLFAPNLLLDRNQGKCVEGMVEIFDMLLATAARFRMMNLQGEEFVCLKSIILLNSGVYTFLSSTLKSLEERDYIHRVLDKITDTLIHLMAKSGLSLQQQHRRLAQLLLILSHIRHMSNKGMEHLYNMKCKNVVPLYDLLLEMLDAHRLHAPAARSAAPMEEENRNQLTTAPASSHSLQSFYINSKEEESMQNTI
Chain of frog Thyroid hormone Receptor alpha (TRa), thra-a (gene 397942) (P15204 whole entry, looked up, the tested form may be a part): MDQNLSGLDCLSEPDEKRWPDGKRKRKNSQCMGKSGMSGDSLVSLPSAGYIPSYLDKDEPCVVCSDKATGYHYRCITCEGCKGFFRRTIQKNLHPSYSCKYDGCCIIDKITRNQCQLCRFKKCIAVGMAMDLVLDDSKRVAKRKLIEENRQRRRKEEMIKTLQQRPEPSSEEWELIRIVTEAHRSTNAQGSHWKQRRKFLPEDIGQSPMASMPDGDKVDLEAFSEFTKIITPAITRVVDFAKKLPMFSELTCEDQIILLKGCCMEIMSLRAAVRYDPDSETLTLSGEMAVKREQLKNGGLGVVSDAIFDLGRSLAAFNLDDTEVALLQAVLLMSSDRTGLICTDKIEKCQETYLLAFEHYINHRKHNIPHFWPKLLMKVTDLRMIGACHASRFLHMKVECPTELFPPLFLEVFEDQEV
Chain of Nuclear receptor subfamily 1 group I member 2 (Mus musculus) (O54915 whole entry, looked up, the tested form may be a part): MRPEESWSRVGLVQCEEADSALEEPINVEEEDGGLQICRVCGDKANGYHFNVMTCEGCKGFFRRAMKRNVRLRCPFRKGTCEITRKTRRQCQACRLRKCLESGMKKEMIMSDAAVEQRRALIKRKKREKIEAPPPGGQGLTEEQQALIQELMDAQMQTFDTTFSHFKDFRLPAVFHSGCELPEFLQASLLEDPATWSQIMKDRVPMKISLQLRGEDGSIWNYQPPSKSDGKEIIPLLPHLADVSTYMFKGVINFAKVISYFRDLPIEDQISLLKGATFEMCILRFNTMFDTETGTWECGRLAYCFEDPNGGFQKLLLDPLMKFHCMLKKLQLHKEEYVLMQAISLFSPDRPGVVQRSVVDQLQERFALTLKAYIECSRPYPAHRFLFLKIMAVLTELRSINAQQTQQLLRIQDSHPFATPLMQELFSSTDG
Chain of zebrafish Thyroid Hormone Receptor alpha (TRa), thraa (gene 30670) (Q98867 whole entry, looked up, the tested form may be a part): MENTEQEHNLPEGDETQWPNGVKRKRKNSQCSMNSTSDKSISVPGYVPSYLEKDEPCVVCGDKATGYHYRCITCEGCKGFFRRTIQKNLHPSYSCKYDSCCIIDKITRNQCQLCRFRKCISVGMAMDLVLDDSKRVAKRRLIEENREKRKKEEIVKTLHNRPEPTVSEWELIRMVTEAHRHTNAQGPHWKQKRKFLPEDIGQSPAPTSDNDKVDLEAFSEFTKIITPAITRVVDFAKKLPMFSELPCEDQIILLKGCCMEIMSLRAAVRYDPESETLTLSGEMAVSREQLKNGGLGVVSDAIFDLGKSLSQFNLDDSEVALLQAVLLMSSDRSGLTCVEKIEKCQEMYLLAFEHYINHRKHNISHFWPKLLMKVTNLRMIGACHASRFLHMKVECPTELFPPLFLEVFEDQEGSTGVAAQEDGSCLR
Chain of human Thyroid hormone Receptor beta (TRb), THRB (gene 7068) (P10828 whole entry, looked up, the tested form may be a part): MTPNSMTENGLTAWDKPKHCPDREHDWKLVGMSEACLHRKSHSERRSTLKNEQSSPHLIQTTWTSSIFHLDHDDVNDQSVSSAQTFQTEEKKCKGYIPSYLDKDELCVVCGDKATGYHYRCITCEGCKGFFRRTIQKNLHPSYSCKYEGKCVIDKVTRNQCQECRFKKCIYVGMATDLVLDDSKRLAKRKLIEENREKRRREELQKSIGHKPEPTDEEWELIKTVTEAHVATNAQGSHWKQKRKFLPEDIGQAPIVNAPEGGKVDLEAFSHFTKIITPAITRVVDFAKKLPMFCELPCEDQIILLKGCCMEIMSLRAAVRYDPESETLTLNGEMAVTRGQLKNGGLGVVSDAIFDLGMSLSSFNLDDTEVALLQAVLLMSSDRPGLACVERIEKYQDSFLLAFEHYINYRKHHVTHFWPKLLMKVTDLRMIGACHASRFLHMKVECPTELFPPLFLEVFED
Chain of human Thyroid hormone Receptor alpha (TRa), THRA (gene 7067) (P10827 whole entry, looked up, the tested form may be a part): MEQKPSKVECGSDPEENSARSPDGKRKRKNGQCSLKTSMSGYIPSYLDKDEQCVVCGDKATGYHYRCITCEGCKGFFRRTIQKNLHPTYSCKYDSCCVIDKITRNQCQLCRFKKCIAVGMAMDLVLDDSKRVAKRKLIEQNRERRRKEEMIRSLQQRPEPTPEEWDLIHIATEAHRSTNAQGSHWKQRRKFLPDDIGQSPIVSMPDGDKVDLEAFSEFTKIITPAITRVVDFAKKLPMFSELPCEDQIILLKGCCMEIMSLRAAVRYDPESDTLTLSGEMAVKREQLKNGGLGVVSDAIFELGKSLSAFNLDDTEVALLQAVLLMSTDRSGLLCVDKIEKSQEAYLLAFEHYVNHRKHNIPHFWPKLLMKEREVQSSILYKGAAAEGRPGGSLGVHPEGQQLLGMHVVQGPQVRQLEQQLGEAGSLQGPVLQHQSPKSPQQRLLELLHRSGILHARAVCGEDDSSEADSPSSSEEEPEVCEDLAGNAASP
Chain of Estrogen receptor (Homo sapiens) (P03372 whole entry, looked up, the tested form may be a part): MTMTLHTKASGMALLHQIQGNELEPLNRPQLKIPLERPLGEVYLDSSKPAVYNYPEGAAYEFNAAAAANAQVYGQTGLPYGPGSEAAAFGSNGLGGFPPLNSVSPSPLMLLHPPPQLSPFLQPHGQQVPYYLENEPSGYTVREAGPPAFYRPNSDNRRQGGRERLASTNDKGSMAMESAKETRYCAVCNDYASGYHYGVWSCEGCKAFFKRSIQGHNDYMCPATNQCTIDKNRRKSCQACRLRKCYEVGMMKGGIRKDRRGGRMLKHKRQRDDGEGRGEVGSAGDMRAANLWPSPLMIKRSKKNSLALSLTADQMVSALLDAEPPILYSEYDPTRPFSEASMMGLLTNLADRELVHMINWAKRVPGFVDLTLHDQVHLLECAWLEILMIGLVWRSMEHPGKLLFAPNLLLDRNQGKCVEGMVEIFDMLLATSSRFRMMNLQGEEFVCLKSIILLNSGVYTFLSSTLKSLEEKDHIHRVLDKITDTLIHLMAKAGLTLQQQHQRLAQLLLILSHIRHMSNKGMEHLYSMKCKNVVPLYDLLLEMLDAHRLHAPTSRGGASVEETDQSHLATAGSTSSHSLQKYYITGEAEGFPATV

What is called AC50 is the concentration at which the activity in the assay is half-maximal. In the case of `O=C1C2(Cl)C3(Cl)C4(Cl)C(Cl)(Cl)C5(Cl)C3(Cl)C1(Cl)C5(Cl)C24Cl` (stereo not drawn), the AC50 in [1] is 1.33 µM (active); in assay [2], 4.05 µM (active); in assay [11], 10 µM (active). In addition, the molecule was classed as inactive in assay [3], in assay [4], in [5], in assay [6], in [7] and in [8]. The molecule was classed as inactive in assay [9], in assay [10], in [12] and in [13].

For `O=S(=O)(c1ccc(Cl)cc1)c1ccc(Cl)cc1`, the AC50 was 35.3 µM (active) and 19.3 µM (active) in [1]; 100 µM (active) and 27.1 µM (active) in assay [2]; 4.86 µM (active) and 27.8 µM (active) in [14]; 28 µM (active) in [3]; 16.3 µM (active) and 26.8 µM (active) in assay [4]; 4.34 µM (active) and 2.83 µM (active) in assay [15]. The figures for the half-maximal activity concentration (AC50) in assay [11] and in assay [12] were 19.8 µM (active) and 9.92 µM (active), respectively. In addition, the call in [3], in [5], in [6], in assay [7], in assay [8] and in [16] was inactive. Also, the call in assay [9], in assay [10] and in assay [13] was inactive.

On to `c1cc[c]([Hg][c]2ccccc2)cc1`, for which the result in assay [12] and in assay [13] was inactive. In addition, the AC50 in [17] is 53.6 µM (active).

For `CC(=O)c1cc(C(C)(C)C)cc2c1CCC2(C)C`, the outcome in [12] and in assay [13] was inactive.

As for `O=C/C=C/c1ccccc1`, the result in assay [12] and in [13] was inactive.

Turning to `CC(=O)[O][Hg][c]1ccccc1`, the concentration at half-maximal activity (AC50) in assay [12] is 50 µM (active); in assay [13], 9.92 µM (active).

On to `CCC[CH2][Sn]([CH2]CCC)([CH2]CCC)[O]C(=O)c1ccccc1`, for which the AC50 was 1.4 µM (active) in assay [12] and 9.05 µM (active) in [13].

In the case of `O=[N+]([O-])c1ccc(O)c([N+](=O)[O-])c1`, the outcome in assay [12] and in [13] was inactive.

Consider `NNC(=S)NN`, for which the result in [12] and in assay [13] was inactive.

Consider `O=C(O)C(F)(F)C(F)(F)C(F)(F)C(F)(F)C(F)(F)C(F)(F)F`, for which the result in [12] and in assay [13] was inactive.

Take `CCC(C)(C)c1ccc(O)c(C(C)(C)CC)c1`: the outcome in assay [12] was inactive. Also, the AC50 in assay [13] was 9.92 µM (active).

Take `CC(C)c1cccc(C(C)C)c1O`: the result in assay [12] and in assay [13] was inactive.

On to `[O-][Cl+2]([O-])O`, for which the result in [12] and in [13] was inactive.

On to `ClC(Cl)=C(Cl)C(Cl)=C(Cl)Cl`, for which the molecule was classed as inactive in assay [17].

For `Cc1ccccc1C(=O)Nc1cccc(OC(C)C)c1`, the result in assay [12] and in [13] was inactive.

`CCN1CCC2(CC1)COc1cc3c(cc12)N(C(=O)c1ccc(-c2ccc(-c4nnc(C)o4)cc2C)cc1)CC3`: the AC50 in assay [12] is 72.8 µM (active); in [13], 8.43 µM (active).

For `O=C(OC1CCCCC1)c1ccccc1C(=O)OC1CCCCC1`, the outcome in assay [12] and in [13] was inactive. The AC50 in assay [17] is 2.24 µM (active).

Take `CCCCCCCCSC(=O)Oc1cc(Cl)nnc1-c1ccccc1`: the outcome in assay [12] and in assay [13] was inactive.

Take `O=C(NCO)NCO`: the outcome in assay [12] and in [13] was inactive.

For the molecule `COP(=S)(OC)Oc1ccc(Sc2ccc(OP(=S)(OC)OC)cc2)cc1`, the result in assay [12] and in [13] was inactive.

With `CC(C)(c1ccc(OCC2CO2)cc1)c1ccc(OCC2CO2)cc1` (stereo not drawn), the result in [12] and in assay [13] was inactive.

`Cn1sc(Cl)cc1=O`: the result in assay [12], in assay [13] and in assay [17] was inactive.

For `CCC1(c2ccc(N)cc2)CCC(=O)NC1=O` (stereo not drawn), the call in assay [17] was inactive.
